Test results taken from the supplement of paper PMC6555819.

How the values were obtained:
Assay in all cases: PBM binding z-score (relative to random genomic background probes); higher = stronger binding; sequences stand for … in GC…GCGATTGACAGCGTAGAATGAAGG
[1] = tested on: FXR:RXRa (NR concentration 270 nM, RXRa partner concentration 90 nM)
Method in brief: (§1)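 Regression normalization was applied to scanned fluorescence from custom Agilent 4×180K protein-binding microarrays. Before scanning, arrays were incubated 1 h with ligand-free nuclear receptor dimers, and binding was detected with antibodies against each partner (one per run). Binding z-scores use the random background probes as reference.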

[2] = tested on: LXRa:RXRa (NR concentration 270 nM, RXRa partner concentration 90 nM)
Method in brief: as §1

[3] = tested on: LXRa homodimer (NR concentration 270 nM)
Method in brief: as §1

[4] = tested on: LXRb:RXRa (NR concentration 270 nM, RXRa partner concentration 90 nM)
Method in brief: as §1

[5] = tested on: LXRb homodimer (NR concentration 270 nM)
Method in brief: as §1

[6] = tested on: PPARa:RXRa (NR concentration 270 nM, RXRa partner concentration 90 nM)
Method in brief: as §1

[7] = tested on: PPARg:RXRa (NR concentration 180 nM, RXRa partner concentration 90 nM)
Method in brief: as §1

[8] = tested on: PPARg:RXRa 270nM:90nM, anti-RXR (NR concentration 270 nM, RXRa partner concentration 90 nM)
Method in brief: as §1

[9] = tested on: PPARg:RXRa 30nM:10nM, anti-RXR (NR concentration 30 nM, RXRa partner concentration 10 nM)
Method in brief: as §1

[10] = tested on: PPARg:RXRa 90nM:30nM, anti-RXR (NR concentration 90 nM, RXRa partner concentration 30 nM)
Method in brief: as §1

[11] = tested on: PPARg:RXRa DBDmut IVT, anti-RXR (DBD mutation: RXRa K156A/R161A, NR concentration 270 nM, RXRa partner concentration 90 nM)
Method in brief: as §1

[12] = tested on: PPARg:RXRa IVT, anti-PPARg (NR concentration 270 nM, RXRa partner concentration 90 nM)
Method in brief: as §1

[13] = tested on: PPARg DBDmut:RXRa IVT, anti-PPARg (DBD mutation: PPARg1 K132A/R137A, NR concentration 270 nM, RXRa partner concentration 90 nM)
Method in brief: as §1

[14] = tested on: PPARg DBDmut IVT, anti-PPARg (DBD mutation: PPARg1 K132A/R137A, NR concentration 270 nM)
Method in brief: as §1

[15] = tested on: PPARg homodimer (NR concentration 180 nM)
Method in brief: as §1

[16] = tested on: PXR:RXRa (NR concentration 270 nM, RXRa partner concentration 90 nM)
Method in brief: as §1

[17] = tested on: PXR homodimer (NR concentration 270 nM)
Method in brief: as §1

[18] = tested on: RARa:RXR (NR concentration 270 nM, RXRa partner concentration 90 nM)
Method in brief: as §1

[19] = tested on: RARa homodimer (NR concentration 270 nM)
Method in brief: as §1

[20] = tested on: RARb:RXRa (NR concentration 270 nM, RXRa partner concentration 90 nM)
Method in brief: as §1

Sequence | PBM binding z-score [1] | PBM binding z-score [2] | PBM binding z-score [3] | PBM binding z-score [4] | PBM binding z-score [5] | PBM binding z-score [6] | PBM binding z-score [7] | PBM binding z-score [8] | PBM binding z-score [9] | PBM binding z-score [10] | PBM binding z-score [11] | PBM binding z-score [12] | PBM binding z-score [13] | PBM binding z-score [14] | PBM binding z-score [15] | PBM binding z-score [16] | PBM binding z-score [17] | PBM binding z-score [18] | PBM binding z-score [19] | PBM binding z-score [20]
ACAGACAGGTGATGAAGGTAACCCAGGCTATCAT | -0.0743 | -0.103 | -0.116 | -0.241 | -0.475 | 0.302 | 0.814 | 0.0501 | 0.126 | -0.204 | -0.12 | 0.789 | 0.463 | 0.0514 | 0.225 | -0.103 | -0.0491 | 0.412 | -0.333 | 0.413
TATACAGGGTCAGAGGCCAGAGTACGAATGTCGA | 4.14 | 3.96 | 0.791 | 2.95 | 1.8 | 4.29 | 5.34 | 5.19 | 3.23 | 4.52 | 1.65 | 3.65 | 2.26 | 1.28 | 2.24 | 2.83 | 0.79 | 3.74 | 1.13 | 3.72
AATACAGGGTCATCGTAGGCCAAAGTACGCACAG | 7.45 | 6.92 | 3.34 | 5.36 | 1.6 | 6.04 | 6.83 | 5.96 | 2.67 | 4.78 | 2.81 | 4.06 | 3.81 | 2.62 | 3.47 | 5.59 | 1.03 | 5.27 | 1.3 | 4.29
CGTCCAAGGTCAATGCTAGGTCATTGAAAGCATT | 7.16 | 6.36 | 5.55 | 4.79 | 1.21 | 5.28 | 4.04 | 4.94 | 1.89 | 3.66 | 3.36 | 3.99 | 1.51 | 0.205 | 6.45 | 5.79 | 3.15 | 6.69 | 1.7 | 5.19
